Measurements published in PubChem BioAssay AID1508600 (Functional Genomics Laboratory (NCATS/FGL), 2020).
Screen size: about 53,000 sequences; about 3,700 (7%) were called active. Shown is part of a subset that was picked to be rich in actives. Values without a mark were called inactive.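 How the source made its calls: active means gene knockdowns whose robust z-score for IL-1 alpha signal is at least 2 or at most -2, so actives lie on both sides; inactive means the rest.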

experiment: Components of the Cytosolic LPS Sensing Pathway: Gene Identification via Genome-wide siRNA Screen; conditions: RAW264.7 macrophages, IL-1a HTRF, actives lie on both sides, screened at 100 nM (by protocol), cells primed 5 h with Pam3CSK4 first;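 further: robust z of the log signal after scaling to non-targeting control siRNA wells of the plate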
Procedure, shortened: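 IL-1a HTRF of supernatants after 24 hour LipidA transfection of Pam3CSK4-primed (5 hours) RAW264.7 cells, 48h post-siRNA transfection (100 nM). Scores: percent of plate negative-control median, then log-based robust z-score.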

| Sequence | z-score |
| --- | --- |
| GGUUCUGGUUUAGAUGCUATT against H2aw | 2.36 (active) |
| CCCAGGUUCCGGAGAACAATT against Abcc5 | 2.14 (active) |
| GGAAGGAUCUAAUCUUUUUTT against Vamp2 | 1.56 |
| GGUGUCCACGGUGGUUUGATT against Pfn1 | -0.268 |
| CCCUUUCAUUGUGCAUUAATT against Hdhd2 | -2.22 (active) |
| CCUAAACCCAUUCCAGUCUTT against Dpm3 | 0.104 |
| CGCAGCAGUUGUGGUCAAUTT against Nnat | -1.23 |
| GCGAGAUUGGUGCAAAACUTT against Grem1 | -1.43 |
| GGAAGGUGUCUGUAAUAUATT against Slamf9 | -0.0451 |
| CGGAGUCUUCUUCUCACCUTT against A630001O12Rik | -2.82 (active) |
| GGUCACUAUCUCUGAUUUCTT against Bpifb2 | -1.38 |
| GCCUUGGCUGAAACUCUCATT against Cybb | 0.612 |
| CGAGAACAGAGGUUUUUAATT against Mxi1 | 0.0641 |
| CGCCUACUGCUUCAGGAUATT against Cgrrf1 | 1.27 |
| GCGAAGCGUGCUGCUAAGATT against Ccdc59 | 0.519 |
| GGAGAAAGAAGCUAGUGAGTT against Gm6787 | -2.77 (active) |
| GGUUAUCGGUUGUACAUAUTT against Chd3 | 1.03 |
| CCACCAGAAUCCUAACACATT against Nucb2 | 2.55 (active) |
| GGAAAAGAAAGAUGUGACUTT against Trappc9 | -2.55 (active) |
| CGGGAUAGACUAUAAGACUTT against Rab40c | 0.612 |
| GCUCUGGUUGCCAGUUAUGTT against Ddx49 | 0.903 |
| GGAGUUGAAUGGCUCUGGATT against Usp26 | -2.11 (active) |
| GGUGACACAGCUGCUUUUCTT against Dact2 | 0.107 |

| Sequence | z-score |
| --- | --- |
| GCUGCACGCACUGAUCAAGTT against Tjap1 | 1.02 |
| CGUUUUACCACCGUGUGCUTT against Gfra1 | -0.284 |
| GGACUUUUCUGCUAUUUACTT against Kcnh2 | -0.471 |
| GGAACUGGCCAAGUUUAAATT against Ing3 | 0.653 |
| GGACAUCAGUUGUCCUAGCTT against Ano6 | -0.285 |
| GGCUUUCCUUCGGAAGAAUTT against Abca14 | -1.15 |
| GGAAUUUUCUCAUGAUCUUTT against Krtap3-3 | 0.813 |
| GGCCUACGAACAGGUCAUGTT against Foxa2 | 0.0835 |
| CUGGAUGCAUUAACUUCUUTT against Olfr1219 | 0.326 |
| GGACAACAGCAAAACAUCUTT against Atoh1 | -0.757 |
| GCGCCUUAACCAAGAAGUUTT against Cox18 | 2.84 (active) |
| CGAGUGUUCCUCCAAGUGCTT against Fhl5 | 0.384 |
| GCUGCAUAGACUCAUGGUUTT against Znrf1 | -0.408 |
| CCUCAAAUUAGUGCAGUUATT against Dnah8 | 0.661 |
| GGUCUCAGCAAUCUGUUCCTT against 1700029I15Rik | -2.15 (active) |
| CCAAAAGUGGAGAGCGACATT against Cnrip1 | -1.32 |
| GGCUUUUGAAGCCAUCAAGTT against Mrpl57 | -1.2 |
| GGAGGAGAUGAUGAAUUUUTT against Etf1 | 0.965 |
| CGAUUACUACAUAAUUGCCTT against Efnb3 | 1.63 |
| GCCGUAUCACCCUAAACUATT against Pxylp1 | 2.05 (active) |
| GGCCUUUGCACGUGGAUUGTT against Zfp420 | -0.221 |
| GCCUUACUUCGGAGUGCUATT against Olfr606 | -4.78 (active) |
| GGAGGACUAGUUGUGACUUTT against Aldh1a1 | -0.384 |

| Sequence | z-score |
| --- | --- |
| UCUUUGUGAUUUCGAAGCCTT against Slc17a9 | 2.31 (active) |
| GCUCUCAUUAGCAUUAUCGTT against Gria1 | 0.21 |
| GCCUGUGUAUUACUUUUUUTT against Sned1 | -0.786 |
| GGCACUCCUCUUUGUUUUCTT against Olfr414 | -1.82 |
| CGGUGACGACGGAAUUCUATT against Cpne4 | -1.42 |
| CGAGAAGGAUAUAAUUGUUTT against Klhl18 | 0.449 |
| GGAAAAUGCCUCAAGACUUTT against Wdr5b | -0.0565 |
| GGUUUCUGGCUUUCCGUAGTT against Erf | -0.0549 |
| GCCACUAAAUCCUGUUUCCTT against Ydjc | -0.0858 |
| GCUCAACGAAACAAUACCGTT against Il2rb | 0.737 |
| CCAUUAAGAUCCGAAGUAUTT against Lrrc58 | -0.36 |
| CCUCCUAAGGAUGAAGAUUTT against Calml4 | 0.654 |
| GUCUUCCCUCAUCCUUUGATT against Cox8a | 0.902 |
| GGAUAGACUUGAUUCUUGGTT against Emid1 | 0.491 |
| GGGAAGGAUUUUUGAUGAUTT against Arfgap1 | 1.33 |
| GGUCUACGGCACCUUCUAUTT against Bsnd | -0.438 |
| GGAUGUGGCUGCUUUGAAGTT against Mettl27 | -1.38 |
| CCCAGAAGCCUUAUCGUCUTT against Mzt1 | 2.37 (active) |
| GGCUUCUGUUUUUAUUUGUTT against Zbtb7c | 1.07 |
| GGAAAUGACGAGAAGAAAGTT against Mapt | -0.0597 |
| AAACUAGGGUCGAUUUCACTT against Hmgn3 | 0.704 |
| GGAAGAAUGUAGGAGGAAGTT against Sln | 0.246 |
| GGCUCAUCAGAUGUAAACATT against Efcab6 | -2.13 (active) |
